{"source": "paper PMC3795721", "about": "“Screening for Protein-DNA Interactions by Automatable DNA-Protein Interaction ELISA”"}
{"target": "AT4G31550 (Arabidopsis thaliana, UniProt Q9SV15 228-325)", "sequence (Q9SV15 228-325)": "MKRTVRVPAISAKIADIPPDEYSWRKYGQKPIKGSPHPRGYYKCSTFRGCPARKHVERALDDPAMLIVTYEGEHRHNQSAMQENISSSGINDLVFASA", "test": "DPI-ELISA; DPI-ELISA, streptavidin 384-well plate, 1-2 pmol biotinylated dsDNA per well, crude native E. coli extract, anti-His detection; buffer as in Brand et al. [46],; high values mean tight binding", "conditions": "tags: C-terminal His (pET-DEST42); label: 5' biotin on forward strand; dsDNA, one strand shown", "units": {"binding signal": "absorbance"}}
{"sequence": "AAAAAACCCTACATCGCATATAAGAGAAAA", "binding signal": "0.675 ± 0.0212"}
{"sequence": "AAAAAAGGGCGAGCGCTGGATCCACAAAA", "binding signal": "0.505 ± 0.106"}
{"sequence": "AAAAAACCCGCCGTCGTGATTATCACAAAA", "binding signal": "0.73 ± 0.0707"}
{"sequence": "AAAAAAGAAATACCAGAAACTATCATAAAA", "binding signal": "0.705 ± 0.219"}
{"sequence": "AAAAAAATCGTTGTTATCGTATTTATAAAA", "binding signal": "0.565 ± 0.12"}
{"sequence": "AAAAAAATCACGGTTCGACCTCCAGCAAAA", "binding signal": "0.7 ± 0.127"}
{"sequence": "AAAAAACCCGGTTGGAGAAAATAATTAAAA", "binding signal": "0.55 ± 0.127"}
{"sequence": "AAAAAACACGCCATTGACACTGGTAAAAAA", "binding signal": "1.67 ± 0.219"}
{"sequence": "AAAAAATCTAGGGGTACCTATTTGGCAAAA", "binding signal": "0.675 ± 0.12"}
{"sequence": "AAAAAACTTGCTCCTCCGTTTTACTCAAAA", "binding signal": "0.775 ± 0.276"}
{"sequence": "AAAAAATGAGAGAATTTCCGGTTCAGAAAA", "binding signal": "0.575 ± 0.0495"}
{"sequence": "AAAAAACCAACTCTCTTTCGGACTATAAAA", "binding signal": "0.67 ± 0.156"}
{"sequence": "AAAAAACTGGCGACTGCCAGTGGTAGAAAA", "binding signal": "0.385 ± 0.0354"}
{"sequence": "AAAAAAGCTAGTCGATTCGGCTTAGAAAAA", "binding signal": "0.68 ± 0.17"}
{"sequence": "AAAAAACACTGCACTATTGGGAGTTCAAAA", "binding signal": "0.615 ± 0.177"}
{"sequence": "AAAAAACCCATCCTTCGTTCCATCGTAAAA", "binding signal": "0.76 ± 0.141"}
{"sequence": "AAAAAACATTCCTAGTTCATGTTACTAAAA", "binding signal": "0.665 ± 0.134"}
{"sequence": "AAAAAATTGCATTCCACCCTTAGGTTAAAA", "binding signal": "0.495 ± 0.106"}
{"sequence": "AAAAAATCTTCTTGTTTCTTATTTCTAAAA", "binding signal": "0.625 ± 0.12"}
{"sequence": "AAAAAATATGCTACTCCACCTTGATGAAAA", "binding signal": "0.67 ± 0.156"}
{"sequence": "AAAAAAGCGTAAGCCTTGACAGTCGTAAAA", "binding signal": "0.725 ± 0.106"}
{"sequence": "AAAAAATCGCACTGCCGCCGATGGCTAAAA", "binding signal": "0.625 ± 0.134"}
{"sequence": "AAAAAAAGTCTGCGGCTGCAGGGCGGAAAA", "binding signal": "1.91 ± 0.368"}
{"sequence": "AAAAAATTCTAGCTTTTAACTTTAGCAAAA", "binding signal": "0.6 ± 0.141"}
{"sequence": "AAAAAATTACTTCTCCCTTCCTTTGCAAAA", "binding signal": "0.605 ± 0.163"}
{"sequence": "AAAAAAGGTAGTCACATTACGAGGGTAAAA", "binding signal": "0.555 ± 0.0354"}
{"sequence": "AAAAAAGCATATCTTCAGAACTTGCCAAAA", "binding signal": "0.625 ± 0.0778"}
{"sequence": "AAAAAAACGATACGGTATCTAGAAAA", "binding signal": "0.525 ± 0.0495"}
{"sequence": "AAAAAAAAATCGAATTTGGACTTCCGAAAA", "binding signal": "0.775 ± 0.0354"}
{"sequence": "AAAAAATTAGTCCTGATTCAATCTTCAAAA", "binding signal": "0.755 ± 0.106"}
{"sequence": "AAAAAATGGTCGTCGTACTCGTGGTCAAAA", "binding signal": "2.96 ± 0.424"}
{"sequence": "AAAAAAATCCCACTTCATTCTAAAAA", "binding signal": "0.6 ± 0.0707"}
{"sequence": "AAAAAATCCTGTTTGCGTTTGATTTTAAAA", "binding signal": "0.51 ± 0.099"}
{"sequence": "AAAAAATATATTTTCAGCTTTAATCTAAAA", "binding signal": "0.685 ± 0.106"}
{"sequence": "AAAAAATTCGTTTTTCGTCTTTCATTAAAA", "binding signal": "0.7 ± 0.156"}
{"sequence": "AAAAAAACCGATTACCATTTTTACTGAAAA", "binding signal": "0.695 ± 0.148"}
{"sequence": "AAAAAATTTATACTTGATCCTGGCTTAAAA", "binding signal": "0.575 ± 0.0636"}
{"sequence": "AAAAAAAAGTGCCAACGTTCAAGAAAAA", "binding signal": "0.38 ± 0.099"}
